This note sets out measurements from PubChem BioAssay (NCI).

Among the test systems are NCI-H23 lung; NCI-H226 lung; NCI-H322M lung; HOP-62 NSCLC; NCI-H460 lung; NCI-H522 lung; A549/ATCC NSCLC; 786-0 renal; COLO 205 colon; DU-145 prostate; K-562 leukemia; MDA-MB-231 breast; RXF 393 renal; SF-268 CNS; SF-295 CNS; SF-539 CNS; UACC-257 melanoma; M14 melanoma.
Test in all cases: NCI-60 one-dose screen, 48 h (100 = growth as untreated, 0 = no growth, -100 = all killed)
Holding throughout (conditions): 10 µM unless noted

The structures appear in SMILES notation. About 83,000 compounds went through this panel and 20% of them were active in at least one assay; those are over-represented in the sample as a whole.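 For each line, cells grew in 96-well plates with the test compound present at a single concentration for 48 hours.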 A number with no mark means an inactive call. Active and inactive are the calls of the source. How the source made its calls: active means growth percent below 10; inactive means the rest.

Consider `CCO/C=N/C1=C(C#N)C(c2ccc(Cl)cc2)c2sc3c(CC)cccc3c2O1` (centres undefined), for which the growth in the test on NCI-H23 lung is 22%; in the test with NCI-H226 lung, 54.7%; in the test on NCI-H322M lung, 43.3%; in the test on HOP-62 NSCLC it was 45.1%; in the test on NCI-H460 lung, 9.19% (active); in the test with NCI-H522 lung it was 7.65% (active). In addition, the growth in the test on A549/ATCC NSCLC is 30%; in the test on 786-0 renal, 41.9%; in the test with COLO 205 colon it was 14%; in the test on DU-145 prostate it was 13.6%; in the test on K-562 leukemia, 11.4%; in the test on MDA-MB-231 breast it was 37.2%. Also, the growth was -27.7% (active) with RXF 393 renal; 58.3% with SF-268 CNS; -12.1% (active) in the test on SF-295 CNS; -3.86% (active) in the test with SF-539 CNS; 70.3% with UACC-257 melanoma; 8.6% (active) in the test on M14 melanoma.

As to `NC(N)=Nc1ccc(Oc2cccc(Nc3ccc(Cl)cc3)c2)cn1`, the growth was 29.1% in the test on NCI-H23 lung; 29.6% in the test with NCI-H226 lung; -3.11% (active) in the test on NCI-H322M lung; -21.3% (active) in the test on HOP-62 NSCLC; -72.6% (active) with NCI-H460 lung; -30.1% (active) with NCI-H522 lung. Moreover, the growth in the test with A549/ATCC NSCLC was 24.8%; in the test on 786-0 renal, 35.4%; with COLO 205 colon it was -64.4% (active); in the test with DU-145 prostate, -18.1% (active); in the test on K-562 leukemia, -68.5% (active); in the test on MDA-MB-231 breast, 10.7%. Also, the growth was 1.19% (active) in the test on RXF 393 renal; 41.3% with SF-268 CNS; -75.1% (active) in the test on SF-295 CNS; 73.3% with SF-539 CNS; 28.4% in the test on UACC-257 melanoma; 42.2% with M14 melanoma.

`NC(N)=Nc1ccc(Nc2cccc(Nc3ccc(Cl)c(C(F)(F)F)c3)c2)cn1`: the growth is 41.7% in the test on NCI-H23 lung; 24.4% in the test on NCI-H226 lung; -6.68% (active) with NCI-H322M lung; 19.5% with HOP-62 NSCLC; -23.9% (active) in the test with NCI-H460 lung; 8.21% (active) in the test with NCI-H522 lung. The growth in the test on A549/ATCC NSCLC is 57%; in the test on 786-0 renal, 72.6%; in the test on COLO 205 colon it was -25.1% (active); in the test on DU-145 prostate it was 66.1%; in the test on K-562 leukemia it was -2.73% (active); with MDA-MB-231 breast, 31%. Further, the growth in the test on RXF 393 renal is 77.6%; in the test on SF-268 CNS, 33.1%; with SF-295 CNS, 11.6%; with SF-539 CNS it was 80.7%; with UACC-257 melanoma, 42.9%; in the test with M14 melanoma it was 47.3%.

Turning to `NC(N)=Nc1ccc(Oc2cccc(Nc3ccc(Br)c(C(F)(F)F)c3)c2)cc1`, the growth in the test on NCI-H23 lung was 13.8%; with NCI-H226 lung, 39.2%; in the test on NCI-H322M lung, 44.8%; in the test with HOP-62 NSCLC, -37.1% (active); in the test with NCI-H460 lung, -66.9% (active); in the test on NCI-H522 lung, 15%. The growth in the test on A549/ATCC NSCLC was 33.7%; in the test with 786-0 renal it was 32.7%; in the test with COLO 205 colon it was -31.2% (active); with DU-145 prostate, 22.8%; in the test with K-562 leukemia, -11.1% (active); in the test on MDA-MB-231 breast, -7.69% (active). Moreover, the growth in the test on RXF 393 renal was 40.7%; with SF-268 CNS, 25.3%; in the test on SF-295 CNS, -65.3% (active); with SF-539 CNS, 54.3%; with UACC-257 melanoma it was 0.206% (active); in the test on M14 melanoma it was 8.54% (active).

In the case of `CCc1cccc2c3c(sc12)C(c1ccc(Cl)cc1)C(C#N)=C(/N=C/c1ccc(Cl)cc1)O3` (centres undefined), the growth in the test with NCI-H23 lung is 17.1%; with NCI-H226 lung, 53.3%; in the test with NCI-H322M lung it was 37.3%; with HOP-62 NSCLC it was 37%; in the test on NCI-H460 lung it was 7.17% (active); with NCI-H522 lung, 10.8%. The growth was 33.8% in the test on A549/ATCC NSCLC; 39.5% in the test on 786-0 renal; 16.7% in the test with COLO 205 colon; 12.1% in the test on DU-145 prostate; 10% in the test on K-562 leukemia; 33.8% with MDA-MB-231 breast. Also, the growth in the test with RXF 393 renal is -31% (active); with SF-268 CNS it was 58.3%; with SF-295 CNS, -22.7% (active); in the test with SF-539 CNS it was -7.57% (active); in the test on UACC-257 melanoma, 60.4%; in the test on M14 melanoma it was 1.34% (active).

Consider `COc1ccc(C2CC(c3ccc(Nc4nc(NCCO)nc(N5CCOCC5)n4)cc3)=Nc3c(N)nc(N)nc3N2)cc1` (centres undefined), for which the growth is 99.1% in the test on NCI-H23 lung; 94.8% in the test with NCI-H226 lung; 95% in the test with NCI-H322M lung; 108% with HOP-62 NSCLC; 110% in the test on NCI-H460 lung; 95.6% in the test with NCI-H522 lung. Also, the growth in the test with A549/ATCC NSCLC is 104%; in the test with 786-0 renal, 97.3%; with COLO 205 colon, 109%; with DU-145 prostate, 103%; in the test on K-562 leukemia it was 99.1%; with MDA-MB-231 breast it was 90.6%. Further, the growth in the test on RXF 393 renal is 114%; in the test with SF-268 CNS, 90.2%; in the test with SF-295 CNS, 106%; with SF-539 CNS, 92.2%; with UACC-257 melanoma it was 109%; in the test with M14 melanoma, 107%.

Consider `COc1cc2nc(Cl)nc(Nc3cccc(C4=Nc5c(N)nc(N)nc5NC(c5ccc(Cl)cc5)C4)c3)c2cc1OC` (centres undefined), for which the growth in the test with NCI-H23 lung is 87.8%; with NCI-H226 lung, 90.4%; in the test on NCI-H322M lung, 86.3%; in the test with HOP-62 NSCLC, 18%; in the test with NCI-H460 lung, 2.91% (active); with NCI-H522 lung, 34.6%. Further, the growth in the test on A549/ATCC NSCLC is 37.2%; with 786-0 renal, -52.1% (active); in the test with COLO 205 colon, 21.5%; with DU-145 prostate, 87.7%; with K-562 leukemia it was -22% (active); in the test with MDA-MB-231 breast it was 72.9%. The growth in the test on RXF 393 renal is 73.6%; with SF-268 CNS it was 84.2%; in the test on SF-295 CNS, -23.9% (active); with SF-539 CNS, 89.3%; with UACC-257 melanoma, 87.3%; with M14 melanoma, 52.2%.

For `Cc1nn(-c2ccccc2)c2ncnc(N/N=C/c3cccc(O)c3)c12`, the growth in the test with NCI-H23 lung is 61.3%; with NCI-H226 lung, 80.5%; with NCI-H322M lung it was 73.1%; in the test on HOP-62 NSCLC it was 44.3%; with NCI-H460 lung it was 15.7%; in the test with NCI-H522 lung it was 25.4%. Moreover, the growth in the test on A549/ATCC NSCLC is 57.7%; in the test on 786-0 renal, 66.7%; with COLO 205 colon, 57.1%; in the test on DU-145 prostate it was 67.9%; in the test on K-562 leukemia, 13.4%; in the test with MDA-MB-231 breast, 70.8%. In addition, the growth with RXF 393 renal was 16.6%; in the test with SF-268 CNS it was 55.9%; in the test with SF-295 CNS, 46.5%; with SF-539 CNS it was 50.4%; in the test with UACC-257 melanoma it was 62.8%; with M14 melanoma it was 28.6%.
